Experimental data taken from PubChem BioAssay (NCI).
The panel holds about 83,000 compounds, 20% with a hit somewhere; the sample as a whole holds those more often.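 The test compound was applied at a single concentration to cells in 96-well plates for 48 hours, and percent growth was recorded.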 Calls of active or inactive are those of the source. The calls were made as follows: active = growth percent below 10; inactive = the rest.

System: K-562 leukemia
Experiment: NCI-60 one-dose screen, 48 h (100 = growth as untreated, 0 = no growth, -100 = all killed)
Settings: 10 µM unless noted

Row | SMILES | growth
1 | C/C(CCC(=O)O)=N/Nc1ccc([N+](=O)[O-])cc1 | 22.3% (inactive)
2 | Nc1nc2c(c3ncncc13)C(c1cccc(C(F)(F)F)c1)Cc1ncncc1-2 (configuration not stated) | 16.9% (inactive)
3 | COc1ccc(-c2nc(SCC(C)C)nc(Nc3ccc([N+](=O)[O-])cc3)c2C#N)cc1 | 93% (inactive)
4 | Cn1c2c(cc(S(=O)(=O)c3ccccc3)c1=O)CCc1c-2cnn1-c1ccc(Cl)cc1 | 39.8% (inactive)
5 | Nc1nc2c(c3cnccc13)C(c1cccc(Cl)c1)Cc1cnccc1-2 (configuration not stated) | 9.68% (active)
6 | CCCCCSc1ccc2nc(NC(=O)OCCC)sc2c1 | 19% (inactive)
7 | CCCCCSc1ccc2nc(NC(=O)OCC)sc2c1 | 15.9% (inactive)
8 | Cc1c(Cc2ccccc2)c(=O)oc2c(C)c(OCc3n[nH]c(=S)o3)ccc12 | 71.6% (inactive)
9 | CCOC(=O)c1c(C)oc2ncnc(Nc3ccc(C(=O)NCCc4ccccc4)cc3)c12 | 89% (inactive)
10 | COc1cc(/C=C/C(=O)c2ccc(F)cc2)ccc1OCCCCOc1cc2c(cc1OC)C(=O)N1CCCC1C=N2 (configuration not stated) | -23.9% (active)
11 | O=C(CCCC(=O)Nc1ccc(Cn2nnc3cc(Cl)c(Cl)cc32)cc1)Nc1ccc(CN2N=NC3C=C(Cl)C(Cl)=CC32)cc1 (configuration not stated) | 67% (inactive)
12 | O=C1Nc2ccccc2/C1=C/c1cn(CC(O)Cn2cc(/C=C3\C(=O)Nc4ccccc43)c3ccccc32)c2ccccc12 (configuration not stated) | -16.7% (active)
13 | COc1cc2ncnc(Nc3ccc4c(cnn4C(=O)Nc4ccccc4)c3)c2cc1OC | 58.3% (inactive)
14 | Cc1nnc(/N=C2\NC(=O)/C(=C/C=C/c3ccccc3)S2)s1 | 36% (inactive)
15 | COC(c1ccccc1)C(Br)C(=O)c1ccccc1 (configuration not stated) | 93.8% (inactive)
16 | COc1cc2ncnc(-n3ncc4cc(NC(=O)Nc5ccccc5)ccc43)c2cc1OC | 39.1% (inactive)

Row | SMILES | growth
17 | COc1cc(-c2cc3cnccc3c3nc(N)c4ccncc4c23)cc(OC)c1OC | 24.1% (inactive)
18 | COc1cc(OC)c(NC(=O)n2ncc3cc(Nc4ncnc5ccccc45)ccc32)cc1Cl | 99.4% (inactive)
19 | COc1cc(OC)cc(-c2ccc(-c3ccc(C(=N)N)cc3)s2)c1 | -39.8% (active)
20 | Nc1ncn([C@@H]2O[C@H](CO)[C@@H](O)C2(F)F)c(=O)n1 | 65.7% (inactive)
21 | CCOC(=O)c1cc(C(=O)c2ccc(Br)cc2)n2cc(C)cc(C)c12 | 99% (inactive)
22 | Nc1nc2c(c3cnccc13)C(c1cccc(Br)c1)Cc1cnccc1-2 (configuration not stated) | 9.88% (active)
23 | O=C1/C(=C\c2cn(-c3nc(N4CCOCC4)nc(N4CCOCC4)n3)c3ccccc23)c2ccccc2N1c1c(Cl)cccc1Cl | 80.6% (inactive)
24 | COc1cc2ncnc(-n3ncc4cc(NC(=O)Nc5ccc(Cl)c(C)c5)ccc43)c2cc1OC | 90.5% (inactive)
25 | N=C(N)c1ccc(-c2ccc(-c3cc(Cl)cc(Cl)c3)s2)cc1 | -55.1% (active)
26 | COc1cc2ncnc(-n3ncc4cc(NC(=O)Nc5ccc(Cl)c(Cl)c5)ccc43)c2cc1OC | 10.7% (inactive)
27 | COC1=CC(c2ccc[nH]2)=N/C1=C\c1[nH]c(C)c(C(=O)CCCCC(=O)NC(C)(C)C)c1C | 53.5% (inactive)
28 | CC1=NN(c2cccc(Cl)c2)C(=O)/C1=C\c1cn(-c2nc(N3CCOCC3)nc(N3CCOCC3)n2)c2ccccc12 | 114% (inactive)
29 | O=C(Nc1ccccc1)Nc1ccc(Nc2ncnc3sc4c(c23)CCCC4)cc1 | 99.8% (inactive)
30 | O=c1c(N=Nc2nccs2)c(-c2ccccc2)[nH]n1-c1nc(-c2ccccc2)cs1 | 32.4% (inactive)
31 | CCOP1(=O)CC(C)=C(Cl)C(P(=O)(O)O)C1 (configuration not stated) | 101% (inactive)
32 | Cc1ccc(OCCn2ccc(=O)n(CCOc3ccc(Cl)cc3C(=O)c3cc(C)cc(C)c3)c2=O)cc1 | 13.2% (inactive)

System: MALME-3M melanoma
Experiment: as above
Settings: 10 µM unless noted

Row | SMILES | growth
33 | C/C(CCC(=O)O)=N/Nc1ccc([N+](=O)[O-])cc1 | 111% (inactive)
34 | Nc1nc2c(c3ncncc13)C(c1cccc(C(F)(F)F)c1)Cc1ncncc1-2 (configuration not stated) | 66.2% (inactive)
35 | COc1ccc(-c2nc(SCC(C)C)nc(Nc3ccc([N+](=O)[O-])cc3)c2C#N)cc1 | 98% (inactive)
36 | Cn1c2c(cc(S(=O)(=O)c3ccccc3)c1=O)CCc1c-2cnn1-c1ccc(Cl)cc1 | -70.7% (active)
37 | Nc1nc2c(c3cnccc13)C(c1cccc(Cl)c1)Cc1cnccc1-2 (configuration not stated) | 62.4% (inactive)
38 | CCCCCSc1ccc2nc(NC(=O)OCCC)sc2c1 | 62.5% (inactive)
39 | CCCCCSc1ccc2nc(NC(=O)OCC)sc2c1 | 42.2% (inactive)
40 | Cc1c(Cc2ccccc2)c(=O)oc2c(C)c(OCc3n[nH]c(=S)o3)ccc12 | 48.7% (inactive)
41 | CCOC(=O)c1c(C)oc2ncnc(Nc3ccc(C(=O)NCCc4ccccc4)cc3)c12 | 89.5% (inactive)
42 | COc1cc(/C=C/C(=O)c2ccc(F)cc2)ccc1OCCCCOc1cc2c(cc1OC)C(=O)N1CCCC1C=N2 (configuration not stated) | -6.3% (active)
43 | C=C(C)[C@@H]1CC[C@]2(COC(=O)c3ccccc3C(=O)O)CC[C@]3(C)[C@H](CC[C@@H]4[C@@]5(C)CCCNC(C)(C)[C@@H]5CC[C@]43C)[C@@H]12 | 68.2% (inactive)
44 | O=C(CCCC(=O)Nc1ccc(Cn2nnc3cc(Cl)c(Cl)cc32)cc1)Nc1ccc(CN2N=NC3C=C(Cl)C(Cl)=CC32)cc1 (configuration not stated) | 97% (inactive)
45 | CCS(=O)(=O)OCCO[C@H]1Cc2cc3ccc(=O)oc3cc2OC1(C)C | 105% (inactive)
46 | O=C1Nc2ccccc2/C1=C/c1cn(CC(O)Cn2cc(/C=C3\C(=O)Nc4ccccc43)c3ccccc32)c2ccccc12 (configuration not stated) | -76.1% (active)
47 | COC(=O)Nc1nc2ccc(C(=O)c3ccccc3N(C)C3COC3)cc2[nH]1 | 58.8% (inactive)
48 | COC(=O)/C=C/c1cc(O)c2oc(-c3ccc(O)c(O)c3)c(C(=O)OC)c2c1 | 57.4% (inactive)
49 | CC(C)OC(=O)[C@H](C)N[P@@](=O)(OC[C@@]1(C)O[C@@H](n2cc(F)c(N)nc2=O)C[C@@H]1O[P@](=O)(N[C@@H](C)C(=O)OC(C)C)Oc1ccccc1)Oc1ccccc1 | 91.1% (inactive)
50 | COc1cc2ncnc(Nc3ccc4c(cnn4C(=O)Nc4ccccc4)c3)c2cc1OC | 85.6% (inactive)
51 | Cc1nnc(/N=C2\NC(=O)/C(=C/C=C/c3ccccc3)S2)s1 | 54.1% (inactive)
52 | COC(c1ccccc1)C(Br)C(=O)c1ccccc1 (configuration not stated) | 87.8% (inactive)

Row | SMILES | growth
53 | O=C1c2ccccc2CCc2ccccc21 | 98% (inactive)
54 | COc1cc2ncnc(-n3ncc4cc(NC(=O)Nc5ccccc5)ccc43)c2cc1OC | -13.8% (active)
55 | COc1cc(-c2cc3cnccc3c3nc(N)c4ccncc4c23)cc(OC)c1OC | 59.8% (inactive)
56 | COc1cc(OC)c(NC(=O)n2ncc3cc(Nc4ncnc5ccccc45)ccc32)cc1Cl | 110% (inactive)
57 | COc1cc(OC)cc(-c2ccc(-c3ccc(C(=N)N)cc3)s2)c1 | -80.7% (active)
58 | CC1(C)NCCC[C@]2(C)[C@H]3CC=C4[C@@H]5C[C@](C)(COC(=O)c6ccccc6C(=O)O)CC[C@]5(C)CC[C@@]4(C)[C@]3(C)CC[C@@H]12 | 66.3% (inactive)
59 | Nc1ncn([C@@H]2O[C@H](CO)[C@@H](O)C2(F)F)c(=O)n1 | 67.9% (inactive)
60 | CCOC(=O)c1cc(C(=O)c2ccc(Br)cc2)n2cc(C)cc(C)c12 | 96.1% (inactive)
61 | Nc1nc2c(c3cnccc13)C(c1cccc(Br)c1)Cc1cnccc1-2 (configuration not stated) | 36.1% (inactive)
62 | O=C1/C(=C\c2cn(-c3nc(N4CCOCC4)nc(N4CCOCC4)n3)c3ccccc23)c2ccccc2N1c1c(Cl)cccc1Cl | 95.6% (inactive)
63 | COc1cc2ncnc(-n3ncc4cc(NC(=O)Nc5ccc(Cl)c(C)c5)ccc43)c2cc1OC | 82.8% (inactive)
64 | CC1=C[C@@H]2c3c(c(O)c(O)c4oc5cc(O)cc(O)c5c(=O)c34)[C@@H](c3cc(O)c(O)c4oc5cc(O)cc(O)c5c(=O)c34)[C@@H]2C(C)(C)C1 | -10.3% (active)
65 | N=C(N)c1ccc(-c2ccc(-c3cc(Cl)cc(Cl)c3)s2)cc1 | -74.4% (active)
66 | COc1cc2ncnc(-n3ncc4cc(NC(=O)Nc5ccc(Cl)c(Cl)c5)ccc43)c2cc1OC | -44.3% (active)
67 | COC1=CC(c2ccc[nH]2)=N/C1=C\c1[nH]c(C)c(C(=O)CCCCC(=O)NC(C)(C)C)c1C | 48.7% (inactive)
68 | CC1=NN(c2cccc(Cl)c2)C(=O)/C1=C\c1cn(-c2nc(N3CCOCC3)nc(N3CCOCC3)n2)c2ccccc12 | 104% (inactive)
69 | O=C(Nc1ccccc1)Nc1ccc(Nc2ncnc3sc4c(c23)CCCC4)cc1 | 102% (inactive)
70 | O=c1c(N=Nc2nccs2)c(-c2ccccc2)[nH]n1-c1nc(-c2ccccc2)cs1 | 72% (inactive)
71 | CCOP1(=O)CC(C)=C(Cl)C(P(=O)(O)O)C1 (configuration not stated) | 95.1% (inactive)
72 | Cc1ccc(OCCn2ccc(=O)n(CCOc3ccc(Cl)cc3C(=O)c3cc(C)cc(C)c3)c2=O)cc1 | 51.9% (inactive)
